Source: PubChem BioAssay (NCATS)
Records with an inconclusive call do not appear. Calls of active or inactive are those of the source. Unless noted, calls follow the shape of the dose curve; as a rule, active = well fitted curve in either direction with a large enough effect (not every such curve was filed as active); inconclusive = small, poorly fitted or top-dose-only effect, or another doubt; inactive = flat fitted curve, though single readings scatter.

Assays:
[1] = target: Lysosomal acid glucosylceramidase (Homo sapiens) (UniProt P04062); assay: Glucocerebrosidase-p2 (AID 348; in the data active = potency below about 10 µM; also: potency is read from the fitted curve at half-maximal effect); conditions: purified GBA, blue fluorogenic substrate, 40 min
Chain of Lysosomal acid glucosylceramidase (Homo sapiens) (P04062 whole entry, looked up): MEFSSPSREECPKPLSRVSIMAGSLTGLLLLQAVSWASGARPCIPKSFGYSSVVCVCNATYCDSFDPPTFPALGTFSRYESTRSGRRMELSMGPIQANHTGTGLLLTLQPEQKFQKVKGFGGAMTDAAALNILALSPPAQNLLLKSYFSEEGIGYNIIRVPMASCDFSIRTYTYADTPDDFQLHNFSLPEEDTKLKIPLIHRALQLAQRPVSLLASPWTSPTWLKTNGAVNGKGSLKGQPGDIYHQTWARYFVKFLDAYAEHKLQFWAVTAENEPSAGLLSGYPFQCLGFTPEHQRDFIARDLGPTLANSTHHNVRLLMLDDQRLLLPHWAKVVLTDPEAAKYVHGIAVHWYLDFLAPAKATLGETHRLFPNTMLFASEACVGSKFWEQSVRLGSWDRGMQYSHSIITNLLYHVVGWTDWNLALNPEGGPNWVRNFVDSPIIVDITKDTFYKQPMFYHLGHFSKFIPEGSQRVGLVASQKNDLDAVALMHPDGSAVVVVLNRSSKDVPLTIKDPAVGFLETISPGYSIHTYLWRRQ
Method in brief: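 Compounds titrated from 0.6 nM upwards against 0.2 nM enzyme in pH 5.9 citric acid/KH2PO4, taurocholate, tween-20; blue fluorogenic substrate 80 uM, 40 min room temperature, stopped and read Ex 365/Em 440 for AC50.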

[2] = AP1 Signaling Pathway (AID 357); conditions: ME-180 AP-1-bla reporter, EGF-induced, beta-lactamase ratio, 5 h; at 7.69 µM (top of the series) unless noted;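 also: ME-180 reporter cells stimulated with EGF at its EC50 level; % is scaled to controls: 0 for no effect and ±100 for the full control effect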
Method in brief: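 Titration-series screen for positive or negative modulators of EC50 EGF-induced signaling in ME-180 cells carrying an AP-1-driven beta-lactamase reporter. After 5 hours at 37 degrees Celsius, CCF4 460nm/530nm emission ratio gave %Activity; AC50 values derived.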

[3] = NFAT Signaling Pathway (AID 444); conditions: Jurkat NFAT-bla M1, carbachol, beta-lactamase ratio, 5 h; at 7.69 µM (top of the series) unless noted;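 also: carbachol stimulus at about its EC50 of 1 µM final; % is scaled to controls: 0 for no effect and ±100 for the full control effect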
Method in brief: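 Jurkat cells with NFAT-driven β-lactamase reporter and co-expressed M1 receptor, stimulated with carbachol (final 1 uM, ~EC50), compound titration, 5 h at 37 °C. CCF4 loaded 1 h at RT; 460/530 nm ratio gave %activity and AC50.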

[4] = Stat Signaling Pathway (AID 446); conditions: ME-180 (cervical carcinoma) SIE beta-lactamase reporter, IL-6 stimulated, 5 h; at 7.69 µM (top of the series) unless noted;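 also: ME-180 cervical cancer cells given 40 pM IL-6 alongside compound; SIE-controlled beta-lactamase reporter measured as 460/530 nm FRET emission ratio; % is scaled to controls: 0 for no effect and ±100 for the full control effect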
Method in brief: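 IL-6/STAT signaling read in ME-180 cells via an SIE beta-lactamase reporter. Stimulus was 40 pM IL-6 (its AC50) for 5 hrs, so both activation and inhibition register.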

[5] = target: Glucocorticoid receptor (Homo sapiens) (UniProt P04150); assay: GR-EFC Redistribution (AID 451; calls by dose curve; also: potency is read from the fitted curve at half-maximal effect); conditions: CHO-K1 GR-EFC translocation, beta-gal luminescence, 2 h
Chain of Glucocorticoid receptor (Homo sapiens) (P04150 whole entry, looked up, the tested form may be a part): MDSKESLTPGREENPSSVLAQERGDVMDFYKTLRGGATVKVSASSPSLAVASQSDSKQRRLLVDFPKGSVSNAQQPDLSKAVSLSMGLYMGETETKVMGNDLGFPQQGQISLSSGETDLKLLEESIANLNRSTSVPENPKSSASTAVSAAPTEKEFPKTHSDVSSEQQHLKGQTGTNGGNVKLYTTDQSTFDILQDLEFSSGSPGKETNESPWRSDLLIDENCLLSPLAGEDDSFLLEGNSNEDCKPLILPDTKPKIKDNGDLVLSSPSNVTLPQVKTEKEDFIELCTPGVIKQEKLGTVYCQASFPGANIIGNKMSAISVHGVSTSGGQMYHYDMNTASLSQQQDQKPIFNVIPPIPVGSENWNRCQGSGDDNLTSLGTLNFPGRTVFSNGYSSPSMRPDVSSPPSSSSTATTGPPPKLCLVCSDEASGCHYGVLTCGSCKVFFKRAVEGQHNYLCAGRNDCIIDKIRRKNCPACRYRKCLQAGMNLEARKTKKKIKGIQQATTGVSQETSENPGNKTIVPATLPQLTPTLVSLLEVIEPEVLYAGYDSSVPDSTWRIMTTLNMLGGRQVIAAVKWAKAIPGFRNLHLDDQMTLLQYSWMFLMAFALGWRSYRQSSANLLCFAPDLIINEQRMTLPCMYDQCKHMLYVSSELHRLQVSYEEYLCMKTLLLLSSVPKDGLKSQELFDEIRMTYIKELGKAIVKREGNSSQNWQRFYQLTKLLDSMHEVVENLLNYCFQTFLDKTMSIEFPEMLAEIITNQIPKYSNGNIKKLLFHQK
Method in brief: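 CHO-K1 cells expressing nuclear EA and GR-ED fragments of b-gal; compounds titrated up to 46 uM final, 2 h at 37 C. GR nuclear translocation read as complemented b-gal luminescence after 1 h RT detection.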

[6] = target: Mitogen-activated protein kinase 10 (Mus musculus) (UniProt Q61831); assay: JNK3 AlphaScreen Assay (AID 530);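 also: kinase came from lysate of stimulated human HepG2 cells; signal reports phosphorylation of biotinylated GST-cJun 1-79 at Ser73 with 10 µM ATP; % is scaled to controls: 0 for no effect and ±100 for the full control effect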
Method in brief: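 qHTS format: compounds tested as titrations against IL-1beta/TNF-alpha-activated HepG2 lysate JNK3 with biotin-GST-cJun substrate and 10 uM ATP at room temperature. Loss of anti-phospho-cJun AlphaScreen signal indicates inhibition.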

[7] = target: 3',5'-cyclic-AMP phosphodiesterase 4B (Homo sapiens) (UniProt Q07343); assay: qHTS Assay for Inhibitors of PDE-IV (AID 607; active = well fitted activation curve with a large enough effect in the main read-out, with a control signal flat, not every such curve was filed as active; also: % of control where 0% means no effect)
Chain of 3',5'-cyclic-AMP phosphodiesterase 4B (Homo sapiens) (Q07343 whole entry, looked up): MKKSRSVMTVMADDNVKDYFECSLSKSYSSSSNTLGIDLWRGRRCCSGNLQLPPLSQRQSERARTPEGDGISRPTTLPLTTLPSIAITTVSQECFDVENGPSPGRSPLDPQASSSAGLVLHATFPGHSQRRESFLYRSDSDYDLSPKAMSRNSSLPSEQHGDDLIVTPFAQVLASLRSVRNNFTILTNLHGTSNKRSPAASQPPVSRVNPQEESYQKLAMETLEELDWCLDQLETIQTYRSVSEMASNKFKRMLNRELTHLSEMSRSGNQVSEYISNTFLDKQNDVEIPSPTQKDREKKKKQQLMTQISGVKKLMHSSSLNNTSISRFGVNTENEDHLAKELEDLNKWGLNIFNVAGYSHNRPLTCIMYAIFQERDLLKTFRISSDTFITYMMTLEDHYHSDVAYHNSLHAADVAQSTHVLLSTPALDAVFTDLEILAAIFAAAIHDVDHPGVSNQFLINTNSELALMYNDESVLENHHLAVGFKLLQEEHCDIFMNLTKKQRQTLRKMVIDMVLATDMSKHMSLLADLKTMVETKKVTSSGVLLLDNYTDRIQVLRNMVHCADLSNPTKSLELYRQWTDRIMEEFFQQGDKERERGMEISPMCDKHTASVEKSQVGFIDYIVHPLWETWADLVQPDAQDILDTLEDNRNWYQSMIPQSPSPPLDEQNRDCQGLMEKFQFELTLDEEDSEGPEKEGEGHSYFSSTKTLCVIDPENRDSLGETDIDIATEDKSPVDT
Method in brief: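 Live HEK293 cells with a modified cyclic nucleotide-gated (CNG) channel report intracellular cAMP via membrane-potential dye fluorescence (ex 535/em 590 nm). Endogenous PDE-IV was targeted. Compounds were tested at up to 22.9 uM final; RO 20-1724 100 uM served as control.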

[8] = qHTS Assay for Lipid Storage Modulators (AID 1519; calls by dose curve); conditions: Drosophila S3 cells, BODIPY lipid droplet/cell ratio, laser cytometry, cells loaded with oleic acid; for activity change, negative = inhibition: at 57.5 µM (top of the series)
Method in brief: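 Cells seeded at 5,000 per well were treated with compounds over a concentration series and loaded with oleic acid (400 uM, as added). Lipid droplet fluorescence (488 nm excitation, 500-530 nm channel) was read by laser-scanning cytometry and normalized to 20 uM Triacsin C.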

[9] = Primary qHTS for small molecule stabilizers of the endoplasmic reticulum resident proteome: Secreted ER Calcium Modulated Protein (SERCaMP) assay (AID 1508630; active = well fitted curve in the direction sought with a large enough effect; an effect the other way counts as inactive or inconclusive; also: % is scaled to controls: 0 for no effect and ±100 for the full control effect)
Method in brief: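 GLuc-SERCaMP-expressing SH-SY5Y cells, pretreated 16 h with compound, are challenged with thapsigargin to empty ER calcium stores; after 4 h, coelenterazine is added directly to the medium and luminescence is imaged.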

[10] = target: Cytochrome P450 1A2 (Homo sapiens) (UniProt P05177); assay: p450-cyp1a2 (AID 410; calls by dose curve; also: potency is read from the fitted curve at half-maximal effect;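 as to activity change, negative = inhibition: -100% = full effect of reference inhibitor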)
Chain of Cytochrome P450 1A2 (Homo sapiens) (P05177 whole entry, looked up): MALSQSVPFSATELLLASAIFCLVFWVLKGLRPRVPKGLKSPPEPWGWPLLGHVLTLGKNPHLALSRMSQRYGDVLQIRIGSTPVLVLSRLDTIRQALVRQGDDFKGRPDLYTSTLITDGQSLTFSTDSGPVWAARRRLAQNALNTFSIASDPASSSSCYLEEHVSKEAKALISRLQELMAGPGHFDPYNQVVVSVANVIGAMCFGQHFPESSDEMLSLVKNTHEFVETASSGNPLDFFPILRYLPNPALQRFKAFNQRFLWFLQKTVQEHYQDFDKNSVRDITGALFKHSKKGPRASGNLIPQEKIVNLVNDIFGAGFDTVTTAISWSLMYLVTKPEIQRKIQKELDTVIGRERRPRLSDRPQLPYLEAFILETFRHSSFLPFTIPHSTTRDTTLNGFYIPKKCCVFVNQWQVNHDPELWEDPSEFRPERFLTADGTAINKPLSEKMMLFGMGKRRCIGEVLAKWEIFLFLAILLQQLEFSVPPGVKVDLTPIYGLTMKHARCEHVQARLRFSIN
Method in brief: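 Human CYP1A2 (20nM) demethylated Luciferin-ME at its Km (100uM) in 100mM KPO4. After 10 min compound preincubation, NADPH regeneration ran the reaction 60 min at room temperature. Luciferin was read by luminescence, normalized to 57 uM furafylline.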

[11] = target: Glucocorticoid receptor (Homo sapiens) (UniProt P04150); assay: GR-GFP Redistribution (AID 450;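 active = compounds whose dose series gives a full or clear partial fitted curve of increased nuclear translocation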; also: potency is read from the fitted curve at half-maximal effect); conditions: U2OS GR-GFP nuclear translocation, laser cytometry, 2 h
[12] = target: Cytochrome P450 3A4 (Homo sapiens) (UniProt P08684); assay: qHTS Assay for Activators of Cytochrome P450 3A4 (AID 885; active = well fitted curve in the direction sought with a large enough effect; an effect the other way counts as inactive or inconclusive; also: nearly all actives have a fitted effect of over 65% in size; also: potency is read from the fitted curve at half-maximal effect)
Chain of Cytochrome P450 3A4 (Homo sapiens) (P08684 whole entry, looked up): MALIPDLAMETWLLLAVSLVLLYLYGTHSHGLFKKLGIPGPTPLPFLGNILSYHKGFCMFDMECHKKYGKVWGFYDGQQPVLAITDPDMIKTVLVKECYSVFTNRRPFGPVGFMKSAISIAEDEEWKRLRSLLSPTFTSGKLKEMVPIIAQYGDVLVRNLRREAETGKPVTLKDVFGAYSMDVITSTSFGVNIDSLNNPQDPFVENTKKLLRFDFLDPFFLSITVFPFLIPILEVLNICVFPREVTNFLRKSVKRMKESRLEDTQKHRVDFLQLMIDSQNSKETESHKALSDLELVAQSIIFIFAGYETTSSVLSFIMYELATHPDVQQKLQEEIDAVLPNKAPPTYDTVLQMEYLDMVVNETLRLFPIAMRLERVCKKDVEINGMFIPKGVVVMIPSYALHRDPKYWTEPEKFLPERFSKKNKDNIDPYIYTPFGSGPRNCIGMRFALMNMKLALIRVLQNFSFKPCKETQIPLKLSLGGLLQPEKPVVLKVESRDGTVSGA
Method in brief: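 Quantitative HTS format: compounds preincubated with 20nM human CYP3A4 and Luciferin-PPXE substrate at KM, reaction started by NADPH regeneration, stopped after 60 min, luciferase luminescence read 20 min later.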

[13] = Confirmation and Secondary Assay for Modulators of Hemoglobin Beta Chain Splicing at IVS2 654 locus (AID 910; active = well fitted curve in the direction sought with a large enough effect; an effect the other way counts as inactive or inconclusive;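 also: HeLa cells stably carrying EGFP split by mutant beta-globin IVS2-654 intron; % of control where 0% means no effect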)
Method in brief: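 HeLa cells stably expressing EGFP interrupted by β-globin IVS2-654 intron, seeded overnight in Opti-MEM/2% FCS, then treated 2 days at 37 °C. Restored splicing read as total peak GFP intensity per well by laser scanning cytometry (488 nm excitation, 500–520 nm emission); 500 nM antisense PNA as control.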

[14] = Confirmation and Secondary Assay for Modulators of Hemoglobin Beta Chain Splicing at IVS2 705 locus (AID 930; active = well fitted curve in the direction sought with a large enough effect; an effect the other way counts as inactive or inconclusive;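 also: HeLa cells stably expressing the EGFP-705 splicing reporter; GFP fluorescence per well restored by corrected splicing of the IVS2-705 intron in EGFP; % of control where 0% means no effect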)
Method in brief: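 HeLa IVS2-705 EGFP reporter cells, 500/well, compound 2 d at 37C; correct splicing yields fluorescent EGFP. Control: 500 nM antisense PNA. Read-out: total peak GFP intensity.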

[15] = target: Ubiquitin carboxyl-terminal hydrolase 1 (Homo sapiens) (UniProt O94782); assay: Inhibitors of USP1/UAF1: Pilot qHTS (AID 504865; active = well fitted curve in the direction sought with a large enough effect; an effect the other way counts as inactive or inconclusive;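 also: rhodamine fluorescence freed from ubiquitin-rhodamine substrate followed over time; top concentration of the series differs between compounds; % is scaled to controls: 0 for no effect and ±100 for the full control effect; nearly all actives have a fitted effect of over 35% in size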)
Chain of Ubiquitin carboxyl-terminal hydrolase 1 (Homo sapiens) (O94782 whole entry, looked up): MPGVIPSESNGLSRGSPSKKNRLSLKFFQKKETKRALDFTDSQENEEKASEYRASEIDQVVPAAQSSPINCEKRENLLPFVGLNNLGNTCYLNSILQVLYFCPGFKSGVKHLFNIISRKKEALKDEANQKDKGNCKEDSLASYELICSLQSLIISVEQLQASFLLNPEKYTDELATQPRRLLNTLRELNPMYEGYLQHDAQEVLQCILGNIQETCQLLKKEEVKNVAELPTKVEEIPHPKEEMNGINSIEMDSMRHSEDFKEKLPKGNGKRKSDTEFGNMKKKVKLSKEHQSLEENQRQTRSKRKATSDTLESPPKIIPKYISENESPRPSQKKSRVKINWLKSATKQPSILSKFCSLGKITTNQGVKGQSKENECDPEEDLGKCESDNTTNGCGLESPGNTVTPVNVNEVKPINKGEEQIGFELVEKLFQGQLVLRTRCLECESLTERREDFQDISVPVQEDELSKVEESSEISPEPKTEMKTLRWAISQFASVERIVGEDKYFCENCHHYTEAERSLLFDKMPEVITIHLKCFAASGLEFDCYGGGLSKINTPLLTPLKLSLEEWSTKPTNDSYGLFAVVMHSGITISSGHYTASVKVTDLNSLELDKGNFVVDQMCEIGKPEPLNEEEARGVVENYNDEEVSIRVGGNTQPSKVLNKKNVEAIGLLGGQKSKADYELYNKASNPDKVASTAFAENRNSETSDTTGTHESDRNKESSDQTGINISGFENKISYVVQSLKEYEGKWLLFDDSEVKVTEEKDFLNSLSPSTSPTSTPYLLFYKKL
Method in brief: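 In 50mM HEPES pH 7.8 containing 0.5mM EDTA, 1mM TCEP, 0.1 mg/ml BSA and 0.01% Tween-20, 1nM USP1/UAF1 is exposed to compound for 15 min, then Ub-Rho (150nM final) is added and fluorescence is read over time.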

[16] = target: Cytochrome P450 3A4 (Homo sapiens) (UniProt P08684); assay: qHTS Assay for Inhibitors and Substrates of Cytochrome P450 3A4 (AID 884; active = well fitted curve in the direction sought with a large enough effect; an effect the other way counts as inactive or inconclusive; also: % is scaled to controls: 0 for no effect and ±100 for the full control effect; nearly all actives have a fitted effect of over 50% in size)
Method in brief: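 20 nM human CYP3A4 with 25 uM Luciferin-PPXE (at KM) in 200 mM KPO4, preincubated 10 min with compound; NADPH regeneration started a 60 min RT reaction. Luciferin detected by luminescence, normalized to 57 uM ketoconazole as full inhibition.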

[17] = measured here: cell count channel max response
[18] = measured here: lipid channel max response

O=C(Nc1ccccc1)N1CCC2(CC1)CCN(C(=O)c1ccncc1)CC2
27.7%: max response [8, 18]
inactive: Potency [1] > 11.4 µM | activity change, negative = inhibition [2] -8.86% | activity change, negative = inhibition [3] -7.39% | activity, negative = inhibition [4] 2.23% | Potency [5] > 46 µM | outcome [6] | Potency [7] | activity change, negative = inhibition [8] 7.6% | Potency [9]
12.3%: max response [8, 17]

COc1ccc(NC(=O)N2CC[C@@]3(CCCNC3)C2)cc1
-3.47%: max response [8, 17]
-5.51%: max response [8, 18]
inactive: activity change, negative = inhibition [2] -15.6% | Potency [10] | activity change, negative = inhibition [3] -5.59% | activity, negative = inhibition [4] -0.259% | Potency [5] > 46 µM | outcome [6] | Potency [7] | activity change, negative = inhibition [8] -2.79% | Potency [9]

CC(=O)N1CCC2(CCN(Cc3cc(C(F)(F)F)cc(C(F)(F)F)c3)CC2)CC1
6.37%: max response [8, 17]
10.7%: max response [8, 18]
inactive: Potency [1] > 11.4 µM | activity change, negative = inhibition [2] -20.5% | activity, negative = inhibition [4] 8.31% | Potency [5] > 46 µM | outcome [6] | Potency [7] | activity change, negative = inhibition [8] 2.13% | Potency [9]
active: Potency [10] 15.8 µM

CN(C)c1ncnc2ccc(-c3ccccc3C#N)cc12
inactive: Potency [1] > 11.4 µM | activity change, negative = inhibition [2] -24% | activity, negative = inhibition [4] 18.9% | Potency [11] > 46 µM | Potency [5] > 46 µM | outcome [6] | Potency [7] | Potency [12] | outcome [13] | outcome [14] | activity change, negative = inhibition [8] 8.38% | Potency [15] | Potency [9]
15.4%: max response [8, 17]
23.3%: max response [8, 18]
active: Potency [10] 0.398 µM

Cn1cccc1C(=O)N1CCC2(CC1)CCN(c1ccc(-c3ccccc3)cc1)CC2
inactive: Potency [1] > 11.4 µM | activity change, negative = inhibition [2] -19.9% | activity, negative = inhibition [4] -10.4% | Potency [5] > 46 µM | outcome [6] | Potency [7] | Potency [16] | activity change, negative = inhibition [8] -6.03% | Potency [9]
-7.47%: max response [8, 18]
active: Potency [10] 20 µM | Potency [12] 15.8 µM
-2.01%: max response [8, 17]

Cc1cccc(CNc2ncnc3ccc(-c4cccc(C#N)c4)cc23)c1
active: Potency [10] 0.631 µM
-19.2%: max response [8, 18]
-20.2%: max response [8, 17]
inactive: Potency [1] > 11.4 µM | activity change, negative = inhibition [2] -19.4% | activity, negative = inhibition [4] -6.66% | Potency [5] > 46 µM | outcome [6] | outcome [13] | outcome [14] | activity change, negative = inhibition [8] 0.488% | Potency [9]

CN1CCN(c2cc(-c3ccccc3C(F)(F)F)ncn2)CC1
20.3%: max response [8, 17]
active: Potency [10] 12.6 µM
26.3%: max response [8, 18]
inactive: Potency [1] > 11.4 µM | activity change, negative = inhibition [2] 8.33% | activity, negative = inhibition [4] 8.15% | Potency [11] > 46 µM | Potency [5] > 46 µM | outcome [6] | Potency [7] | outcome [13] | outcome [14] | activity change, negative = inhibition [8] 9.46% | Potency [15] | Potency [9]
